The record followed here is PubChem BioAssay.

Unmarked numbers belong to inactive results. The rule behind the calls is not given here.

Chain of Pantothenate synthetase (Mycobacterium tuberculosis (strain ATCC 25618 / H37Rv)) (P9WIL5 whole entry, looked up): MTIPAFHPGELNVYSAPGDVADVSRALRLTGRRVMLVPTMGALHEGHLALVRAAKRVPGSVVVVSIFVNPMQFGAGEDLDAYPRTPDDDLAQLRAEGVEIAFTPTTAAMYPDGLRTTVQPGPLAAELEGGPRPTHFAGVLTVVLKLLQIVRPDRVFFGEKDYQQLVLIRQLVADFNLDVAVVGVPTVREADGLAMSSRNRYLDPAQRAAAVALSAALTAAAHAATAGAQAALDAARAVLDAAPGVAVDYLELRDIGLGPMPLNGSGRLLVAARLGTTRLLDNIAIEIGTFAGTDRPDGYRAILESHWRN

The test concerns the target Pantothenate synthetase (Mycobacterium tuberculosis (strain ATCC 25618 / H37Rv)) (UniProt P9WIL5). The test is described as follows: Recombinant Mtb pantothenate synthetase (PanC) inhibitors, coupled enzyme, confirmatory (AID 375).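 Note: 0% = full reaction with vehicle and 100% = no enzyme background.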 The settings on record: coupled enzyme assay; at 10 µM, active compounds read high.
In the case of `CCCCC(=O)NCCc1ccc(S(N)(=O)=O)cc1`, the inhibition is 0%. For the compound `COc1cc(OC)c(C(=O)Nc2ncn[nH]2)cc1OC`, the inhibition is 0%. Under `CC1(C)CC(CCNC(=O)c2ccco2)CC(C)(C)N1` stands 0%; under `Cc1ccc(-c2cc(C(F)F)nc(N3CCC(C)CC3)n2)cc1`, 6%. With `COc1cccc(S(=O)(=O)Nc2cccnc2)c1`, the inhibition is 10%. On to `COc1cc(CN2CCC(C(=O)NC3CCCC3)CC2)ccc1O`, for which the inhibition was 0%.

Take `COc1cc(OC)cc(C(=O)N2c3ccc(F)cc3CCC2C)c1` (stereo not given): the inhibition was 0%. Take `CCOc1ccc2nc(S(N)(=O)=O)sc2c1`: the inhibition was 3%.

With `Clc1cccc(-c2nnc3sc(-c4ccccc4)nn23)c1`, the inhibition was 0%. Regarding `OCC(O)CN1CCN(c2ccccc2)CC1` (stereo not given), the inhibition was 0%. Consider `CC1Cc2ccccc2N1CC(=O)NC(=O)NCc1ccco1` (stereo not given), for which the inhibition was 2%. Regarding `COC(=O)CCC(=O)Nc1ccc(OC)cc1`, the inhibition is 0%. Next, `CCOC(=O)Cn1nc(-c2ccc(C)cc2)ccc1=O`: 0%. Consider `CCOC(=O)C1CCN(C(c2cc3cc(C)cc(C)c3[nH]c2=O)c2nnnn2C2CCCCC2)CC1` (stereo not given), for which the inhibition was 0%. Turning to `CC(C)(C)NC(=O)CN(C(=O)C1CSC(=O)C1)c1ccc2c(c1)OCCO2` (stereo not given), the inhibition was 0%. Next, `C(=N\n1cnnc1)/c1cccnc1`: 0%; `COCCn1c(Sc2nc(C)cs2)nc2c1c(=O)[nH]c(=O)n2C`: 0%; `CCCCn1c(CNC(=O)CCC)nc2ccccc21`: 4%. Turning to `Cc1ccc(C)c(N2CCN(C(=O)c3ccc(CS(=O)(=O)c4ccccc4C)o3)CC2)c1`, the inhibition is 8%. Regarding `CCOC(=O)C1=C(c2ccccc2)Nc2nc(C)nn2C1c1cccc(OC)c1OC` (stereo not given), the inhibition was 0%. Next, `Cc1nc2ccc(S(=O)(=O)NCC(=O)O)cc2s1`: 4%; `Cc1cc2c(c(=O)o1)C(Cc1ccccc1)C(C#N)=C(N)O2` (stereo not given): 1%; `CCOC(=O)C1CCCN(c2cc(=O)n(Cc3ccc(F)cc3)c(=O)[nH]2)C1` (stereo not given): 2%.

Consider `Nc1nnc(C(=O)c2ccccc2N)s1`, for which the inhibition was 0%. On to `Cn1c(=O)c2c(nc(NCCCO)n2CCc2ccccc2)n(C)c1=O`, for which the inhibition is 0%. In the case of `O=c1oc2ccccc2n1CCc1ccccc1`, the inhibition was 4%. Next, `CC1(c2ccc(OC(F)F)cc2)NC(=O)N(CC(=O)Nc2ccc3c(c2)OCO3)C1=O` (stereo not given): 3%; `COc1cccc(-c2nc(CS(=O)(=O)CC(=O)N3CCN(c4ccccn4)CC3)c(C)o2)c1`: 5%. Take `O=C(O)c1ccc2c3c(ncnc13)-c1ccccc1C2=O`: the inhibition was 1%. Turning to `O=C(CCN1C(=O)c2ccccc2C1=O)Nc1ccc(F)cc1`, the inhibition is 0%. As to `CCc1ccc2[nH]c(=O)c(C(c3nnnn3CC3CCCO3)N3CCN4CCCC4C3)cc2c1` (stereo not given), the inhibition was 4%. Next, `COCCOC(=O)c1[nH]c2c(c1C)C(=O)CC(c1ccc(N(C)C)cc1)C2` (stereo not given): 0%. For the compound `CCCCn1c(=O)[nH]c(=O)c2c1nc(COc1ccc(C#N)cc1)n2CCC`, the inhibition was 4%.

As for `COc1cc2c(cc1OC)-c1cc(OCc3cccnc3)nc(=O)n1CC2`, the inhibition is 12%.

On to `c1ccc2c(c1)Cc1cc(CN3CCOCC3)ccc1-2`, for which the inhibition is 3%. Consider `CCCSCCCNC(=O)Cn1cc2c(n1)CCC(C)C2` (stereo not given), for which the inhibition is 2%. On to `Nc1c(C2=NCCO2)nnn1Cc1ccccc1`, for which the inhibition was 0%. As to `CCCC(=O)Nc1ccccc1NC(=O)CCC`, the inhibition was 0%. Consider `CCCCCCc1ccc(-c2ncc(N)cn2)cc1`, for which the inhibition is 0%. Next, `C[C@]12C=CC(=O)C=C1CC[C@H]1[C@@H]3C[C@@H](O)[C@](O)(C(=O)CO)[C@@]3(C)C[C@H](O)[C@@]12F`: 0%.
